Assay results reported in PubChem BioAssay (Tox21).
Inconclusive results are not listed. Active and inactive are the calls of the source. Calls come from the whole dose curve; as a rule, active = well fitted curve in the direction sought with a large enough effect in the repeat runs; inconclusive = weak or mixed curves; inactive = no such curve, though single readings can be large; an effect the other way counts as inactive or inconclusive.

Columns and labels:
[1] = qHTS RealTime-Glo MT Cell Viability Assay in HEK293 cells - 0 hour (AID 1224880); note: top concentration of the series differs between compounds; nearly all actives have a fitted effect of over 45% in size
Outline: (§1)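 Nonlytic bioluminescent viability monitoring. HEK293 at 600 cells/well with reagent; 5 h settle; compound transfer by pintool; plates held at 37 C and read at set time points.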

[2] = A CellTox Green Cytotoxicity Assay to monitor cytotoxicity in HEK293 cells - 32 hour (AID 1224881); note: nearly all actives have a fitted effect of over 40% in size
Outline: (§2)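 Cytotoxicity was tracked continuously in HEK293 cells by a DNA-binding dye excluded from viable cells. Compounds were transferred in DMSO 5 h after seeding; fluorescence was recorded at intervals up to 40 h.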

[3] = A CellTox Green Cytotoxicity Assay to monitor cytotoxicity in HepG2 cells - 0 hour (AID 1224882); note: nearly all actives have a fitted effect of over 35% in size
Outline: (§3)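 Real-time, homogeneous cytotoxicity readout: dead-cell DNA staining by CellTox Green in HepG2 monolayers, fluorescence measured at timed intervals up to 40 h of continuous compound exposure.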

[4] = A CellTox Green Cytotoxicity Assay to monitor cytotoxicity in HEK293 cells - 8 hour (AID 1224884); note: nearly all actives have a fitted effect of over 35% in size
Outline: as §2

[5] = qHTS RealTime-Glo MT Cell Viability Assay in HepG2 cells - 16 hour (AID 1224885); note: nearly all actives have a fitted effect of over 50% in size; note: potency is the fitted concentration of half-maximal effect
Outline: (§4)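 Real-time, nonlytic viability: 600 HepG2 cells/well mixed with NanoLuc enzyme plus prosubstrate; 5 h settle, compound (DMSO) added by pintool; luminescence monitored over 40 h at 37 C.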

[6] = qHTS RealTime-Glo MT Cell Viability Assay in HEK293 cells - 8 hour (AID 1224887); note: nearly all actives have a fitted effect of over 50% in size; note: potency is the fitted concentration of half-maximal effect; for activity change, negative = cytotoxicity: top concentration of the series differs between compounds
Outline: as §1

[7] = A CellTox Green Cytotoxicity Assay to monitor cytotoxicity in HEK293 cells - 16 hour (AID 1224888); note: nearly all actives have a fitted effect of over 35% in size
Outline: as §2

[8] = qHTS RealTime-Glo MT Cell Viability Assay in HepG2 cells - 0 hour (AID 1224889); note: nearly all actives have a fitted effect of over 50% in size
Outline: as §4

[9] = A CellTox Green Cytotoxicity Assay to monitor cytotoxicity in HepG2 cells - 32 hour (AID 1224883); note: nearly all actives have a fitted effect of over 50% in size; note: potency is the fitted concentration of half-maximal effect
Outline: as §3

[10] = qHTS RealTime-Glo MT Cell Viability Assay in HEK293 cells - 24 hour (AID 1224886); note: nearly all actives have a fitted effect of over 50% in size; note: potency is the fitted concentration of half-maximal effect; for activity change, negative = cytotoxicity: top concentration of the series differs between compounds
Outline: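 Cells + reagent dispensed (600 cells/well, HEK293) → 5 h at 37 C/5% CO2 → 23 nL compound in DMSO pinned → 40 h at 37 C → luminescence read at 0, 8, 16, 24, 32, 40 h.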
% is set by controls: 0 for no effect and ±100 for the full control effect.

O=C(O)Cc1ccc(-c2ccccc2)cc1
inactive: Potency [1] | Potency [2] | Potency [3] | Potency [4] | Potency [5] | Potency [6] | Potency [7] | Potency [8]

OC/C(Br)=C(\Br)CO
inactive: Potency [1] | Potency [3] | Potency [9] | Potency [4] | Potency [5] | Potency [10] | Potency [6] | Potency [7] | Potency [8]

COCCOC
active: Potency [10] 0.74 µM
inactive: Potency [1] | Potency [3] | Potency [9] | Potency [4] | Potency [5] | Potency [7] | Potency [8]

CO[C@H]1O[C@H](CO)[C@@H](O)[C@H](O)[C@H]1O
inactive: Potency [1] | Potency [3] | Potency [9] | Potency [4] | Potency [5] | Potency [10] | Potency [6] | Potency [7]

CCOC(=O)[C@@H](C)Oc1ccc(Oc2nc3ccc(Cl)cc3o2)cc1
inactive: Potency [1] | Potency [2] | Potency [3] | Potency [4] | Potency [7] | Potency [8]
active: Potency [5] 8.71 µM | Potency [6] 21.9 µM

O=C(c1ccc(O)cc1)c1ccc(Cl)cc1
active: Potency [10] 22.3 µM
inactive: Potency [1] | Potency [3] | Potency [9] | Potency [4] | Potency [5] | Potency [8]

CN1CCN(c2c(F)cc3c(=O)c(C(=O)O)cn4c3c2OCN4C)CC1
inactive: activity change, negative = cytotoxicity [1] -2.72% [at 15.8 µM] | cytotoxicity [3] -9.31% [at 15.8 µM] | cytotoxicity increase [9] -4.96% [at 15.8 µM] | cytotoxicity increase [4] -22% [at 15.8 µM] | activity change, negative = cytotoxic [5] 4.97% [at 15.8 µM] | activity change, negative = cytotoxicity [10] 0.438% [at 15.8 µM] | activity change, negative = cytotoxicity [6] 1.15% [at 15.8 µM] | activity change [7] -3.76% [at 15.8 µM, hits give high values] | activity change, negative = cytotoxicity [8] 2.43% [at 15.8 µM]

CC(C)CCCC(=O)O
inactive: Potency [1] | Potency [3] | Potency [9] | Potency [4] | Potency [5] | Potency [6] | Potency [7] | Potency [8]

CN(C(=O)C(Cl)Cl)c1ccc(OC(=O)c2ccco2)cc1
inactive: Potency [1] | Potency [3] | Potency [9] | Potency [4] | Potency [5] | Potency [10] | Potency [6] | Potency [7] | Potency [8]

NC(=O)N(O)[C@@H]1C=C[C@H](Oc2cccc(Oc3ccc(F)cc3)c2)C1
inactive: Potency [1] | Potency [3] | Potency [4] | Potency [5] | Potency [7] | Potency [8]
active: Potency [9] 38.9 µM | Potency [10] 15.5 µM

Nc1c(I)cc(I)c(C(=O)N(CCC(=O)O)c2ccccc2)c1I
inactive: Potency [1] | Potency [3] | Potency [9] | Potency [4] | Potency [5] | Potency [10] | Potency [6] | Potency [7] | Potency [8]

CCCc1c(OCCCOc2ccc(OCC(=O)O)cc2)ccc(C(C)=O)c1O
inactive: Potency [1] | Potency [3] | Potency [9] | Potency [4] | Potency [5] | Potency [10] | Potency [6] | Potency [7]

CCn1cc(C(=O)O)c(=O)c2cc(F)c(N3CCNCC3)nc21
inactive: Potency [1] | Potency [2] | Potency [3] | Potency [4] | Potency [5] | Potency [6] | Potency [7] | Potency [8]

Cc1ccc(S(=O)(=O)NC2CCCCC2)cc1
inactive: Potency [1] | Potency [2] | Potency [3] | Potency [4] | Potency [5] | Potency [6] | Potency [7] | Potency [8]

CCC(=O)OC/C=C/c1ccccc1
inactive: Potency [1] | Potency [3] | Potency [9] | Potency [4] | Potency [5] | Potency [10] | Potency [6] | Potency [7] | Potency [8]

CN(C)C(=O)Nc1ccc(Oc2ccc(Cl)cc2)cc1
inactive: Potency [1] | Potency [2] | Potency [3] | Potency [4] | Potency [5] | Potency [7]

CCC(C)(C)C1CCC(O)CC1 (stereo unspecified)
inactive: Potency [1] | Potency [2] | Potency [3] | Potency [4] | Potency [5] | Potency [6] | Potency [7] | Potency [8]

NCC1CCCC(CN)C1 (stereo unspecified)
inactive: Potency [1] | Potency [3] | Potency [9] | Potency [4] | Potency [5] | Potency [10] | Potency [6] | Potency [7] | Potency [8]

COC(=O)Nc1nc2ccc(C(=O)c3cccs3)cc2[nH]1
inactive: Potency [1] | Potency [2] | Potency [3] | Potency [4] | Potency [5] | Potency [7] | Potency [8]

OCC1CC=CCC1 (stereo unspecified)
inactive: Potency [1] | Potency [3] | Potency [9] | Potency [4] | Potency [5] | Potency [10] | Potency [6] | Potency [7]

CO[Si](C)(OC)OC
inactive: Potency [1] | Potency [2] | Potency [3] | Potency [4] | Potency [5] | Potency [6] | Potency [7] | Potency [8]

Brc1cc(-c2ccc(Br)c(Br)c2Br)cc(Br)c1Br
inactive: Potency [1] | Potency [3] | Potency [9] | Potency [4] | Potency [5] | Potency [10] | Potency [6] | Potency [7] | Potency [8]

CC1=CC(O)CC(C)(C)C1 (stereo unspecified)
inactive: Potency [1] | Potency [3] | Potency [9] | Potency [4] | Potency [5] | Potency [10] | Potency [6] | Potency [7] | Potency [8]

C[Si]1(C)O[Si](C)(C)O[Si](C)(C)O1
inactive: Potency [1] | Potency [3] | Potency [9] | Potency [4] | Potency [5] | Potency [10] | Potency [6] | Potency [7]
